Measured values taken from PubChem BioAssay (NCI).
About 83,000 compounds went through this panel and 20% of them were active in at least one assay; those are over-represented in the sample as a whole.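 Method: cells in 96-well plates; compound added at one concentration; 48 h incubation; percent growth measured; values under 10 scored active.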 Active and inactive are the calls of the source.

Experiments:
Assay in all cases: NCI-60 one-dose screen, 48 h (100 = growth as untreated, 0 = no growth, -100 = all killed)
Conditions in all cases: 10 µM unless noted
[1] = test system: NCI-H23 lung
[2] = test system: NCI-H226 lung
[3] = test system: NCI-H322M lung
[4] = test system: HOP-62 NSCLC
[5] = test system: NCI-H460 lung
[6] = test system: HOP-92 NSCLC
[7] = test system: NCI-H522 lung
[8] = test system: A549/ATCC NSCLC
[9] = test system: 786-0 renal
[10] = test system: COLO 205 colon
[11] = test system: DU-145 prostate
[12] = test system: K-562 leukemia
[13] = test system: MALME-3M melanoma
[14] = test system: MDA-MB-231 breast
[15] = test system: RXF 393 renal
[16] = test system: SF-268 CNS
[17] = test system: SF-295 CNS
[18] = test system: SF-539 CNS
[19] = test system: UACC-257 melanoma
[20] = test system: M14 melanoma

Measured: growth

CCCCCn1cnc2c(=S)nc[nH]c21
inactive: [1] 102% | [2] 110% | [3] 121% | [4] 110% | [5] 98.5% | [6] 101% | [7] 90% | [8] 118% | [9] 106% | [10] 105% | [11] 124% | [12] 97.9% | [13] 111% | [14] 131% | [15] 160% | [16] 124% | [17] 119% | [18] 91% | [19] 131% | [20] 120%

CN(C)c1ccc(/C=C\C2=[N+](C)c3ccccc3C2(C)C)cc1
inactive: [2] 16.3% | [3] 23.7% | [4] 13.6% | [9] 18.1% | [11] 16.3% | [12] 90.8% | [13] 20.8% | [14] 23% | [15] 37.3% | [18] 22.1% | [20] 18%
active: [1] 7.51% | [5] 4.52% | [6] -15.6% | [7] -23.7% | [8] 2.47% | [10] -78.8% | [16] 6% | [17] -23.9%

O=C(Nc1ccc(Oc2ccc(F)cc2)c(Cl)c1)c1cccnc1
inactive: [1] 80% | [2] 99.8% | [3] 101% | [4] 106% | [5] 97% | [6] 91.9% | [7] 72.3% | [8] 86% | [9] 92.3% | [10] 120% | [11] 87% | [12] 50.9% | [13] 103% | [14] 93.7% | [15] 90.2% | [16] 95% | [17] 86% | [18] 94.4% | [19] 91.4% | [20] 97.3%

Cc1ccc(-c2nc(/C=N/Nc3cc(C)nc4ccc(Cl)cc34)c(C)o2)cc1
active: [3] -82.5% | [5] -77.2% | [7] -69.5% | [8] -47.4% | [9] -93.2% | [10] -86% | [11] 3.19% | [12] -10.9% | [13] -74.6% | [14] -83.9% | [15] -84.9% | [16] -52.7% | [18] -77.7% | [20] -14.2%
inactive: [1] 44.5% | [2] 81.3% | [4] 74.9% | [6] 29.9% | [17] 17.1% | [19] 107%

CC/C(Cc1ccccc1)=C(\c1ccc(OCCN2CCCC2)cc1)c1ccc(OC(C)=O)cc1
active: [10] 7.7% | [12] 3.2%
inactive: [1] 80.6% | [2] 93% | [3] 86.5% | [4] 94.5% | [5] 42.9% | [6] 78.8% | [7] 83.2% | [8] 78.4% | [9] 82.3% | [11] 95.6% | [13] 94.7% | [14] 99.6% | [15] 65% | [16] 76% | [17] 99.6% | [19] 93.9% | [20] 75.1%

Cc1cc2cc3cc(C)c(N(C)C)cc3nc2cc1N(C)C
active: [5] 8.26% | [6] -37% | [7] -11.7% | [8] 7.53% | [10] -23.8% | [18] 8.78%
inactive: [1] 23.9% | [2] 54.8% | [3] 22.3% | [4] 23.1% | [9] 28% | [11] 25.4% | [12] 41.5% | [13] 28.4% | [14] 63.2% | [15] 24% | [16] 13.9% | [17] 19.4% | [20] 37.4%

CCN(CC)CC(O)c1cc(-c2ccc(Cl)cc2)nc2c(C)c(Cl)ccc12 (centres undefined)
active: [1] -89.3% | [2] -15.8% | [3] -82.5% | [4] -100% | [5] -86% | [6] -46.8% | [7] -76% | [8] -85.8% | [9] -95.9% | [10] -100% | [11] -71.1% | [12] -75.3% | [13] -64% | [14] -82.2% | [15] -86.4% | [16] -29.5% | [17] -76.8% | [18] -98.6% | [19] -80.8% | [20] -98.5%

OC(c1cccc(C(F)(F)F)c1)c1cnccc1NC1CCCCCC1 (centres undefined)
active: [5] -23.9% | [6] 5.31% | [10] -76.3% | [12] 3.23% | [13] -77.7% | [20] -21.8%
inactive: [1] 26.1% | [2] 62.4% | [3] 46.3% | [4] 74.4% | [7] 58.6% | [8] 53.8% | [9] 56.2% | [11] 71.6% | [14] 10.6% | [15] 32.3% | [16] 60.5% | [17] 14.2% | [18] 74.2% | [19] 39.5%

CC1CN(Cc2ccco2)C(=S)N(c2ccccc2)C1=O (centres undefined)
inactive: [1] 108% | [2] 97.3% | [3] 99.4% | [4] 88.1% | [5] 98.5% | [6] 92.7% | [7] 92.9% | [8] 110% | [9] 103% | [10] 128% | [11] 110% | [12] 62.7% | [13] 97.8% | [14] 106% | [15] 111% | [16] 105% | [17] 92.3% | [18] 90.8% | [20] 99.6%

Cc1ccc(N)cc1F
inactive: [1] 94.6% | [2] 101% | [3] 101% | [4] 84.1% | [5] 108% | [6] 109% | [7] 88.8% | [8] 99.8% | [9] 92.9% | [10] 168% | [11] 109% | [12] 99.1% | [13] 93.5% | [14] 82% | [15] 104% | [16] 98.6% | [17] 110% | [18] 100% | [20] 88.2%

O=C1C=CC(=O)N1c1ccc(Cc2ccc(N3C(=O)C=CC3=O)cc2)cc1
inactive: [1] 86% | [2] 84.8% | [3] 100% | [4] 90.5% | [5] 94.8% | [6] 90% | [7] 94.5% | [8] 111% | [9] 97.1% | [10] 115% | [11] 111% | [12] 66.4% | [13] 88.2% | [14] 90.3% | [15] 106% | [16] 118% | [17] 121% | [18] 93.4% | [20] 96.8%

O=C(Cc1ccccc1)c1ccc(Cl)cc1
inactive: [1] 95.4% | [2] 99% | [3] 108% | [4] 100% | [5] 109% | [6] 104% | [7] 93.8% | [8] 69.3% | [9] 94.5% | [10] 125% | [11] 119% | [12] 123% | [13] 105% | [14] 103% | [15] 121% | [16] 111% | [17] 103% | [18] 107% | [20] 101%

CCC(=O)OCc1cccc(OC)c1
inactive: [1] 107% | [2] 97.9% | [3] 108% | [4] 87.9% | [5] 95.8% | [6] 76.4% | [7] 94.5% | [8] 113% | [9] 102% | [10] 111% | [11] 111% | [12] 62.4% | [13] 116% | [14] 97.4% | [15] 103% | [16] 107% | [17] 104% | [18] 98% | [20] 96.3%

Nc1cccc(NC(=O)C(=O)Nc2cccc(N)c2)c1
inactive: [1] 105% | [2] 93.6% | [3] 109% | [4] 96.1% | [5] 117% | [6] 89.8% | [7] 91.7% | [8] 97.1% | [9] 68.5% | [10] 127% | [11] 107% | [12] 95.3% | [13] 141% | [14] 104% | [15] 87.5% | [16] 101% | [17] 98.1% | [18] 111% | [20] 87.4%

COc1cc(NC(N)=NCC(C)(C)COc2ccc(C(F)(F)F)cc2)cnc1C#N
active: [6] -9.25%
inactive: [1] 64.9% | [2] 68.7% | [3] 53.1% | [4] 68.5% | [5] 58% | [7] 57.6% | [8] 72.5% | [9] 61.4% | [10] 59.9% | [11] 81.6% | [12] 34.5% | [13] 57.6% | [14] 57% | [15] 41% | [16] 50.4% | [17] 82.9% | [18] 72% | [19] 69.1% | [20] 45.6%

Cc1ccc(SCN2CCN(c3cccc(Cl)c3)CC2)cc1
inactive: [1] 94.4% | [2] 80.9% | [3] 88.7% | [4] 114% | [5] 98.4% | [6] 89.7% | [7] 96% | [8] 106% | [9] 94.8% | [10] 115% | [11] 116% | [12] 118% | [13] 87.3% | [14] 84.3% | [15] 108% | [16] 100% | [17] 97.3% | [18] 96.2% | [20] 96.9%

CC1CN(C(C)C)C(=S)N(c2ccccc2)C1=O (centres undefined)
inactive: [1] 94.6% | [2] 106% | [3] 101% | [4] 85.7% | [5] 105% | [6] 107% | [7] 87% | [8] 101% | [9] 96.2% | [10] 157% | [11] 103% | [12] 95.9% | [13] 82% | [14] 90.4% | [15] 102% | [16] 98.8% | [17] 108% | [18] 96.4% | [20] 93.2%
